Screens as filed in PubChem BioAssay.
DAT uptake mod: human DAT dopamine uptake with cocaine, either direction. Q01959. LLC-PK1 hDAT cells, [14C]-dopamine uptake with cocaine IC80; actives deviate in either direction. B-score at 10 µM. actives 1.3% (n = 110,000). AID 449768;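 active means Z score or B-score, a plate-position-corrected score, falls beyond the plate's 99.7% confidence bounds, in either direction; inactive means both scores lie inside the 99.7% bounds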;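 further: scored against the spread of the other compound wells on the same plate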
PostGolgi ctrl: yeast control strain growth, post-Golgi counter-screen; efflux-deficient yeast background strain, growth absorbance A615, 16 h; actives 5% (n = 98,000); inhibition, % at 10 µM
Cav32 inh: blocks human Cav3.2 T-type calcium channel; AID 449739; actives 4% (n = 100,000); B-score at 10 µM; Cav3.2-expressing cells, Fluo-4 calcium fluorescence FDSS; hits give low values; O95180;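 active means single-dose well whose peak fluorescence ratio is a statistical outlier from its plate by either plate-standardised score or position-corrected B-score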
PostGolgi yeast: growth inhibition of a yeast mutant, post-Golgi transport screen | actives 0.9% (n = 98,000) | inhibition, % at 10 µM | AID 739 | post-Golgi transport phenotypic cell assay;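 further: yeast cells grown in 1536-well plates; yeast grown about 18 h at 30C before absorbance read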
PLAP act: activators of human placental alkaline phosphatase. AID 696. actives 1.2% (n = 96,000). purified PLAP enzyme, luminescent substrate read-out; hits give high values. activation fold at 20 µM. P05187; in the data active means activation fold above about 2
Target sequence (P05187 whole entry, looked up): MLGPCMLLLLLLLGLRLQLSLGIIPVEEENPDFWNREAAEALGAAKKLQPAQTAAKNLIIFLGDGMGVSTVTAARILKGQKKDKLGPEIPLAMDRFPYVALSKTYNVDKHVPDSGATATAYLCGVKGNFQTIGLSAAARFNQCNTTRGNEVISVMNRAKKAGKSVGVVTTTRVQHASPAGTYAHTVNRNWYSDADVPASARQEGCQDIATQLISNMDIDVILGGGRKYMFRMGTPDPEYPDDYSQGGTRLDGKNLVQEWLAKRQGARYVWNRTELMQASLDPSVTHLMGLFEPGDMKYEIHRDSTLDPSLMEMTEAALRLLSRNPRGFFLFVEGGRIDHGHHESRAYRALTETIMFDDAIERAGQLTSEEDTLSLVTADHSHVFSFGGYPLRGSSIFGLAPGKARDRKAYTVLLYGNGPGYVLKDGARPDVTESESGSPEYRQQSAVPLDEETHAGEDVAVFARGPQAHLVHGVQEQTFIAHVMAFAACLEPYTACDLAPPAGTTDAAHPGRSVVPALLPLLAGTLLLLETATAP
An asterisk follows results filed as active; . = not tested or not shown. In the library only some 9.6% were active in any assay of this set; here they are far more common. Unless noted, no stated cut-off is given here; in the data, active means inhibition above about 30%; inactive means the rest.

SMILES	DAT uptake mod	PostGolgi ctrl	Cav32 inh	PostGolgi yeast	PLAP act
C[C@H](NC(=O)c1nc[nH]c1C(=O)N1CCc2ccccc2C1)C(=O)OCc1ccccc1	1.1	.	0.177	.	.
Cc1ccc(-c2noc(CCC(=O)NCCN3CCOCC3)n2)cc1	-0.197	-0.5	0.564	6.7	1.3
O=C(NCc1ccco1)c1ccc(CS(=O)(=O)c2cccc(C(F)(F)F)c2)o1	-0.523	3.5	0.519	0.5	1.1
CC(c1nnnn1C(C)(C)C)N(Cc1cccnc1)Cc1ccccc1Cl (stereo not given)	0.574	32.0*	-0.78	16.8	1.6
CCN1/C(=C/c2ccc3ccccc3[n+]2CC)C=Cc2ccccc21	0.82	65.7*	-5.37*	-1.3	0.2
C=CCNc1nc(N(c2ccccc2)c2ccccc2)nc(-n2ccnc2)n1	-0.038	34.8*	0.521	-1.4	0.9
CCn1c(SCC(=O)NCc2cccs2)nc2c1c(=O)n(C)c(=O)n2C	-0.228	0.3	0.477	-1.2	0.8
O=C(c1coc(=O)c2ccccc12)N1CCN(Cc2ccccc2)CC1	-0.521	4.5	0.0029	-4.7	1.2
Cc1cc(C)n2c(SCc3ccccc3Cl)nnc2n1	0.978	38.5*	-1.12	-2.4	0.8
Cc1nc(-c2cccc(S(=O)(=O)N3CCCCCC3)c2)cs1	2.28	15.6	-3.48	-4.2	1.3
O=C(COc1ccc(Cl)cc1Cl)N(Cc1ccco1)C1CCS(=O)(=O)C1 (stereo not given)	2.94*	8.8	-0.667	9.0	1.2
COc1ccc(/C=N/NC(=O)Cc2csc(Nc3cccc(C(F)(F)F)c3)n2)c(OC)c1	2.68*	7.5	-1.25	-33.2	1
CCN(CC)c1nc(N)c2c(N)nc3c(c2c1C#N)CC(c1ccccc1)O3 (stereo not given)	0.69	10.9	-3.37	4.8	1.1
Cn1cc(C(=O)c2ccc(Cl)cc2Cl)cc1C(=O)N/N=C(\N)COc1ccc(Cl)cc1Cl	.	5.2	.	4.7	1.7
CCCCCCCCC[n+]1cccc2c3ccccc3ccc21	3.17*	98.3*	-2.7	11.3	1.1
C/C=C/c1ccc(OCCCCn2cncn2)c(OC)c1	-0.268	31.1*	0.351	1.8	1.2
COc1ccc(OC)c(/C=N/N(C)c2ccccc2)c1	-0.238	31.7*	-0.0334	-1.1	1.5
CC(C)N=C(NC#N)SCc1ccccc1F	-8.54*	-6.0	0.228	4.5	1.2
CCOC(=O)N1CCN(C(=S)NCCOC)CC1	-0.498	-2.4	1.55	-5.2	1
C=CCNCc1cccn1-c1ccccc1	-0.728	34.4*	0.55	-1.4	1.1
Cc1ccc(CNC(=O)CSc2nc3n[nH]c(C)c3c(=N)n2-c2cccc(C)c2)cc1	0.572	4.4	-2.87	9.6	2.5*
CCOC(=O)c1ccc(NC2c3ccccc3C(=O)N2c2ccccn2)cc1 (stereo not given)	-0.112	3.0	-0.239	0.9	0.9
CCOC(=O)c1ccccc1NC1c2ccccc2C(=O)N1C1CCN(C(=O)OCC)CC1 (stereo not given)	0.628	27.3	-5.78*	4.0	1.4
Cc1onc(-c2ccccc2Cl)c1C(=O)Nc1ccccc1C(N)=O	0.7	1.3	0.223	1.3	0.9
Cc1onc(-c2ccccc2)c1C(=O)Nc1sc2c(c1C#N)CCC(C)C2 (stereo not given)	-1.15	24.7	-1.03	-6.8	1.2
SMILES	DAT uptake mod	PostGolgi ctrl	Cav32 inh	PostGolgi yeast	PLAP act
Cc1cc(NC(=O)CSc2ncccn2)no1	-0.86	.	0.329	.	.
c1ccc2c(c1)Cc1cc(CN3CCOCC3)ccc1-2	0.638	0.9	0.309	-10.7	1.2
Cc1cc2cc(C)c3nnc(SCC(=O)N4CCCc5ccccc54)n3c2cc1C	.	30.2*	.	-4.8	1.5
Cc1ccc2c(c1)C(c1ccncc1)=NNC(c1ccc(C(C)C)cc1)=N2	-0.914	-6.3	-0.371	-0.2	1
COc1ccc(NCc2nnc(SCC(=O)NCc3ccco3)n2-c2ccccc2OC)cc1	1.91	.	0.941	.	.
NC(=O)CC(NC(=O)Cc1cccc2ccccc12)c1ccc(NCCc2ccccc2F)c([N+](=O)[O-])c1 (stereo not given)	-0.0583	.	-0.0692	.	.
CCOc1ccc(CSC(=N)N)cc1[N+](=O)[O-]	.	4.4	.	2.9	1.8
O=c1c(C(c2nnnn2C2CCCCC2)N2CCCCC2)coc2ccc(Cl)cc12 (stereo not given)	1.54	87.4*	-0.861	76.8*	1
Cc1cccc(C)c1-n1nnnc1C1(Nc2ccccc2)CCCCC1	.	44.4*	.	3.6	0.8
